DRD3 agonist: activates the human D3 dopamine receptor. P35462. D3R DiscoveRx beta-arrestin cells, luminescence, 90 min. max activation, %. 410,000 compounds, 0.58% hits; in the data active = max activation above about 30%
Target sequence (P35462 whole entry, looked up): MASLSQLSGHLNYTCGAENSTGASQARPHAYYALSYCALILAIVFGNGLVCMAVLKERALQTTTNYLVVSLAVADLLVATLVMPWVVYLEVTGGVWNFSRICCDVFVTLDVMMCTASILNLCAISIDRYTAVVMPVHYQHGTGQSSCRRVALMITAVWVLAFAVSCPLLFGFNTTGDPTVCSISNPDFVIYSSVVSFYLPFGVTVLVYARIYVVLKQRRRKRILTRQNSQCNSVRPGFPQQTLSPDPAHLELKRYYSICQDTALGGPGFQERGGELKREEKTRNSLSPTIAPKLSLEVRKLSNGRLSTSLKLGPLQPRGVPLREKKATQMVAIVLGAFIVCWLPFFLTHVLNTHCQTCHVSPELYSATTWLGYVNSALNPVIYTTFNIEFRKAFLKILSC
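Cells at 1500/well, incubated overnight, then treated with pinned compounds (dopamine as control) for 90 min at 37 degrees C. DiscoveRx reagent added for 30 - 60 minutes at room temperature; luminescence read.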
DRD3 antagonist: antagonists of human D3 dopamine receptor; 360,000 compounds, 2.5% hits; AID 652054; max response, negative = inhibition, %; P35462; D3R cells, DiscoveRx beta-arrestin luminescence, antagonist mode; stronger effect = lower value; in the data active = max response below about -50%; inconclusive = no clear call, values can overlap the other calls
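Cells expressing the human receptor were seeded at 1500 cells/well, incubated overnight at 37 degrees C in 5% CO2, then exposed to library compounds with dopamine controls for 90 minutes at 37 degrees C before luminescent detection.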
Nrf2 activator: activates Nrf2 signaling; AREc32 ARE-luciferase reporter (MCF7-derived line), luminescence, 24 h; Potency, µM (highest dose often 46.1 µM), actives largely listed as activators; 410,000 compounds, 0.31% hits; note: nearly all actives have a fitted effect of over 65% in size
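Quantitative high-throughput format: AREc32 reporter cells, 1000 per well, received compound by pin transfer and were incubated 24 hr at 37 deg C, 5% CO2, before Steady-Glo luminescence detection.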
GRP78 ERSR act: inducers of ER stress response in human glioma cells; U87-MG GRP78 promoter luciferase reporter, 16 h; Potency, µM, actives largely listed as activators; 420,000 compounds, 0.02% hits; AID 602332; note: series mostly up to about 76 µM; nearly all actives have a fitted effect of over 35% in size
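Stably transfected U87-MG human glioma cells carrying a GRP78-based luminescent sensor were seeded at 1000 cells/well, pin-dosed with compounds and incubated 16 h. Luciferase reagent was then added, and end-point luminescence was read after 10 min at room temperature.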
Hits are given with their value; 0 = inactive; ? = inconclusive; - = no result given; ! = a repeat was not active; [ ] = dose if it differs, or a comment. Sampled rows, rich in hits. Any-hit rate of the full collection: about 3%. Unless noted, calls come from the whole dose curve; as a rule, active = well fitted curve in the direction sought with a large enough effect; inconclusive = small, poorly fitted or top-dose-only effect, or another doubt; inactive = no such curve, though single readings can be large; an effect the other way counts as inactive or inconclusive.

SMILES | DRD3 agonist | DRD3 antagonist | Nrf2 activator | GRP78 ERSR act
O=S(=O)(NCCNCC=Cc1ccc(Br)cc1)c1cccc2cnccc12 | - | - | - | 0
CCOC(=O)C1CCCN(CC(=O)c2ccc(F)cc2)C1 (configuration not stated) | 0 | -66 | 0 | 0
O=c1oc2ccccc2c(Nc2cccc3ccccc23)c1[N+](=O)[O-] | 0 | -63 | 0 | 0
Cc1ccccc1NC(=O)C(Cl)=C(Cl)Cl | 0 | 0 | 0 | 35µM
CCOC(=O)N1CCN(Cc2ccc3c(c2)CN(C(=O)c2ccc4ncccc4c2)CCO3)CC1 | - | - | - | 0
CCCCN(CCC#N)c1ccc(/C=C/c2ccnc3ccccc23)cc1 | - | - | - | 0
CC(C)C[C@H]1CN=C(Nc2ccccc2)N1CCCC1CCCCC1 | 0 | 0 | 0 | 0
CC(C)CCn1c(-c2nonc2N)nc2ccccc21 | 0 | -51.2 | 0 | 0
c1ccc(N2CCN(c3nc(-c4ccccn4)nc4ccccc34)CC2)cc1 | 0 | -82 | 0 | 0
COc1nccnc1NS(=O)(=O)c1ccc(NC(=S)NC(=O)c2cccc(F)c2)cc1 | 0 | -61.6 | 0 | 0
COc1ccc(CCC(C)Nc2ccccc2F)cc1 (configuration not stated) | 0 | 0 | 0 | 0
O=C(c1cnsn1)N1CCOc2ccc(C(O)C(c3ccccc3)c3ccccc3)cc2C1 (configuration not stated) | - | - | - | 0
Cc1ccc2cc(CN(CCN3CCCC3)C(=O)Nc3ccccc3)c(=O)[nH]c2c1C | 0 | -67.4 | 0 | 0
COc1ccccc1-c1ccnc(-n2ncc(C(=O)N3CCN(C(C)C)CC3)c2-c2ccco2)n1 | - | - | - | 0
COCc1c(C(=O)N2CCN(C(C)C)CC2)cnn1-c1nccc(-c2cc(C)sc2C)n1 | - | - | - | 0
COc1ccccc1CN1CCc2c([nH]c3ccccc23)C1 | 0 | -90 | 0 | 0
Cn1c(=O)c2c(-c3ccccc3Br)n(C(C)(C)C)cc2n(C)c1=O | 0 | - | 0 | 0
Cc1nn(CCOc2ccccc2Cl)c(C)c1[N+](=O)[O-] | 0 | ? | 0 | 0
COc1ccccc1CNC(=O)C1(C)CCN1C(=O)C1(c2ccccc2)CC1 (configuration not stated) | 0 | -58 | 0 | 0
COc1cccc(-c2nn(-c3ccc(C)cc3)cc2C(=O)NCC2CCCO2)c1 (configuration not stated) | 0 | 0 | 0 | 0
Cc1ccc2ccc(C(Nc3cccc(C(F)(F)F)c3)c3cccnc3)c(O)c2n1 (configuration not stated) | 0 | -127.5 | 0 | 0
C1=Cc2ccccc2/C1=C\c1cc2c3c(c1)CCCN3CCC2 | - | - | - | 0
C[C@@H]1COC(=O)[C@H](Cc2ccc(F)cc2)C/C=C\C[C@@H](CC(=O)NCCO)C(=O)N1 | 36.8 | 0 | 0 | 0
Oc1ccc(C=NNC(=S)Nc2ccc(F)cc2)c(O)c1 | 33.0 | 0 | 0 | 0
CC(=O)c1ccc(S(=O)(=O)N2CCN(CCOc3ccccc3)CC2)cc1 | 0 | -59 | 0 | 0
SMILES | DRD3 agonist | DRD3 antagonist | Nrf2 activator | GRP78 ERSR act
CCn1cc([N+](=O)[O-])c(C(=O)N2CCCC2)n1 | 32.3 | 0 | 0 | 0
CCN(CC)C(=O)CSC1=Nc2ccccc2C2=NC(c3ccccc3)C(=O)N12 (configuration not stated) | 0 | -61.6 | 0 | 0
CCN1C(=O)[C@@H]2[C@H]3C(=CC[C@H]2C1=O)C(=O)[C@H]1OC1[C@H]3O (some centres not stated) | - | - | - | 0
Cc1ccc(-n2ncc(C(=O)NCCN3CCN(C)CC3)c2C2CCN(C(=O)OC(C)(C)C)CC2)c(C)c1 | 0 | - | 0 | 0
O=C(c1ccc(F)cc1)N1CCN(Cc2ccccc2)CC1 | 0 | ? | 0 | 0
CCCCn1c(-c2nonc2N)nc2ccccc21 | 0 | 0 | 0 | 0
CC1Sc2ccccc2N(Cc2ccccc2)C1=O (configuration not stated) | 0 | 0 | 0 | 0
Cc1[nH]c2ccccc2c1C(=O)COC(=O)c1ccccc1SCC(=O)N1CCCC1 | - | - | - | 0
O=C(O)/C=C/c1ccc2c(c1)S(=O)(=O)N(C1CCCC1)[C@H]2CC(=O)O | - | - | - | 0
Cc1cc(C)c(OCCCNC2CCCC2)c(Br)c1 | 0 | -53 | 0 | 0
CCc1ccc(C(=O)c2cn(CC(=O)Nc3ccc(F)cc3)c3cc4c(cc3c2=O)OCO4)cc1 | 0 | - | 0 | 0
CCCCCOc1ccc(C2SC(=O)NC2=O)cc1OCC (configuration not stated) | 0 | - | - | 0
CCN(CC)CCNc1ccnc2cc(Cl)ccc12 | 0 | -79.7 | 0 | 0
CCN1CCc2c(sc3c2c(NCc2ccco2)nc2nnnn23)C1 | 0 | -64.7 | 0 | 0
COC(=O)c1c(OCc2ccccc2)cc(=O)n2c1CCN(Cc1cccc(C)n1)CC2 | - | - | - | 0
CC1(C)CC(=O)C2=C(C1)NC(=O)NC2c1ccc(Cl)cc1 (configuration not stated) | 0 | 0 | 0 | 0
NC(=O)C1=C[C@H](c2ccc(C(F)(F)F)cc2)C[C@H](OCc2ccc(CO)cc2)O1 | 0 | 0 | 0 | 0
